Measurements: the supplement of paper PMC6411743
± gives the standard deviation of the averaged measurements. The full data set covers some 6,500 targets. This sample favours those with the largest changes.

Compound: Nc1ncnc2c1ncn2[C@@H]1O[C@H](COP(=O)(O)OP(=O)(O)OP(=O)(O)O)[C@@H](O)[C@H]1O [adenosine triphosphate]
Test: NP40-soluble protein abundance relative to vehicle (solubility fold change) (ratio); higher = more soluble protein in presence of ATP
Outline: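 Data come from three independent experiments in which Dounce-homogenised Jurkat crude lysate was treated at eight concentrations from 0.1 to 10 mM. Treatment ran 10 min at room temperature and then 3 min at 37 °C, after which 0.8% NP40 and benzonase were added for 60 min at 4 °C before ultracentrifugation. The supernatant underwent TMT labelling and LC-MS/MS, and vsn-normalised intensities were expressed as fold change against the detergent-processed vehicle in each replicate.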

Sequence of UniProt Q8TEB1 (Q8TEB1 whole entry): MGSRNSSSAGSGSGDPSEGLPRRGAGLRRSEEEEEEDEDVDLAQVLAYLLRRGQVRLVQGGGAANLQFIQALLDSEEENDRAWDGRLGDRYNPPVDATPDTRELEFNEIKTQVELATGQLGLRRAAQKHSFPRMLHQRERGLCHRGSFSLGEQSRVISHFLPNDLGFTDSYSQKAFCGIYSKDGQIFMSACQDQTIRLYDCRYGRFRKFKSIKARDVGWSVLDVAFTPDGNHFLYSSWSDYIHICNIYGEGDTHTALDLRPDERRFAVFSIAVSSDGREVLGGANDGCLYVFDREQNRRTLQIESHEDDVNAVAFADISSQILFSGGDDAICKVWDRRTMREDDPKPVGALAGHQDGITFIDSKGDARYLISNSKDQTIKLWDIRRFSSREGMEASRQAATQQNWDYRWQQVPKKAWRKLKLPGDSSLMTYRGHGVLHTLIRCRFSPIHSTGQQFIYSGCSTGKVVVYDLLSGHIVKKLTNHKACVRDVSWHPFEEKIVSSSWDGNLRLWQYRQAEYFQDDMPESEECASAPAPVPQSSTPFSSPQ
Sequence of UniProt Q8IYD1 (Q8IYD1 whole entry): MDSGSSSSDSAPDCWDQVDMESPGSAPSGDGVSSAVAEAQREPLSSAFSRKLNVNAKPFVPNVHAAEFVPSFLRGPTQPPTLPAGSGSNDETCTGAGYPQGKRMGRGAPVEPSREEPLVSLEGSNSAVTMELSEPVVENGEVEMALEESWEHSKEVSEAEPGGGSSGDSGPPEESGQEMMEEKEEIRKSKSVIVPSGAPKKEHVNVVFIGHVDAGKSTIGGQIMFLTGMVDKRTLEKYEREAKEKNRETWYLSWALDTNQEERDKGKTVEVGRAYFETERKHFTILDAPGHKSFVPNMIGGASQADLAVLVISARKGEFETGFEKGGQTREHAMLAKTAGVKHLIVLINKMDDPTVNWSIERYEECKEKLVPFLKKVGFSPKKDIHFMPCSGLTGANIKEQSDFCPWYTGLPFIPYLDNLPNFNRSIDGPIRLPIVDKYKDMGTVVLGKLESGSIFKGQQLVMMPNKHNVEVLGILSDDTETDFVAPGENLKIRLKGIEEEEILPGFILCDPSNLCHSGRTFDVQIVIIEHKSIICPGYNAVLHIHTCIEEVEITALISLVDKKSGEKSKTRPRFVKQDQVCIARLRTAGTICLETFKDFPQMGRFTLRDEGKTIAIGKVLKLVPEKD
Sequence of UniProt Q86Y01 (Q86Y01 whole entry): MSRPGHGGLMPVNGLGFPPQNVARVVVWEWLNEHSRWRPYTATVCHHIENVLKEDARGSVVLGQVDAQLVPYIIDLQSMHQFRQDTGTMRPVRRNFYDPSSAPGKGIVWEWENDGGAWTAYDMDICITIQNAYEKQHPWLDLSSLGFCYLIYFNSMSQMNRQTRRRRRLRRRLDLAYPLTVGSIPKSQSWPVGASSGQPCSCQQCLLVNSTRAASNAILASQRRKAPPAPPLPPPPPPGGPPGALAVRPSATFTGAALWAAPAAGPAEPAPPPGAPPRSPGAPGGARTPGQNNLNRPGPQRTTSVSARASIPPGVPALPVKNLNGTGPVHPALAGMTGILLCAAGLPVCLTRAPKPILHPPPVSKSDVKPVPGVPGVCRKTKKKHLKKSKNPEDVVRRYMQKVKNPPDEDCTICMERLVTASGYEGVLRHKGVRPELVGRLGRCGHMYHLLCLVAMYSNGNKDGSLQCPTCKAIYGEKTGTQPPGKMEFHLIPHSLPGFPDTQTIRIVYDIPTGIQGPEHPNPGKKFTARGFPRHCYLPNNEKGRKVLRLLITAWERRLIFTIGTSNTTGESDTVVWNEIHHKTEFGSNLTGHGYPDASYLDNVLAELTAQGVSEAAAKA
Sequence of UniProt Q8TDY2 (Q8TDY2 whole entry): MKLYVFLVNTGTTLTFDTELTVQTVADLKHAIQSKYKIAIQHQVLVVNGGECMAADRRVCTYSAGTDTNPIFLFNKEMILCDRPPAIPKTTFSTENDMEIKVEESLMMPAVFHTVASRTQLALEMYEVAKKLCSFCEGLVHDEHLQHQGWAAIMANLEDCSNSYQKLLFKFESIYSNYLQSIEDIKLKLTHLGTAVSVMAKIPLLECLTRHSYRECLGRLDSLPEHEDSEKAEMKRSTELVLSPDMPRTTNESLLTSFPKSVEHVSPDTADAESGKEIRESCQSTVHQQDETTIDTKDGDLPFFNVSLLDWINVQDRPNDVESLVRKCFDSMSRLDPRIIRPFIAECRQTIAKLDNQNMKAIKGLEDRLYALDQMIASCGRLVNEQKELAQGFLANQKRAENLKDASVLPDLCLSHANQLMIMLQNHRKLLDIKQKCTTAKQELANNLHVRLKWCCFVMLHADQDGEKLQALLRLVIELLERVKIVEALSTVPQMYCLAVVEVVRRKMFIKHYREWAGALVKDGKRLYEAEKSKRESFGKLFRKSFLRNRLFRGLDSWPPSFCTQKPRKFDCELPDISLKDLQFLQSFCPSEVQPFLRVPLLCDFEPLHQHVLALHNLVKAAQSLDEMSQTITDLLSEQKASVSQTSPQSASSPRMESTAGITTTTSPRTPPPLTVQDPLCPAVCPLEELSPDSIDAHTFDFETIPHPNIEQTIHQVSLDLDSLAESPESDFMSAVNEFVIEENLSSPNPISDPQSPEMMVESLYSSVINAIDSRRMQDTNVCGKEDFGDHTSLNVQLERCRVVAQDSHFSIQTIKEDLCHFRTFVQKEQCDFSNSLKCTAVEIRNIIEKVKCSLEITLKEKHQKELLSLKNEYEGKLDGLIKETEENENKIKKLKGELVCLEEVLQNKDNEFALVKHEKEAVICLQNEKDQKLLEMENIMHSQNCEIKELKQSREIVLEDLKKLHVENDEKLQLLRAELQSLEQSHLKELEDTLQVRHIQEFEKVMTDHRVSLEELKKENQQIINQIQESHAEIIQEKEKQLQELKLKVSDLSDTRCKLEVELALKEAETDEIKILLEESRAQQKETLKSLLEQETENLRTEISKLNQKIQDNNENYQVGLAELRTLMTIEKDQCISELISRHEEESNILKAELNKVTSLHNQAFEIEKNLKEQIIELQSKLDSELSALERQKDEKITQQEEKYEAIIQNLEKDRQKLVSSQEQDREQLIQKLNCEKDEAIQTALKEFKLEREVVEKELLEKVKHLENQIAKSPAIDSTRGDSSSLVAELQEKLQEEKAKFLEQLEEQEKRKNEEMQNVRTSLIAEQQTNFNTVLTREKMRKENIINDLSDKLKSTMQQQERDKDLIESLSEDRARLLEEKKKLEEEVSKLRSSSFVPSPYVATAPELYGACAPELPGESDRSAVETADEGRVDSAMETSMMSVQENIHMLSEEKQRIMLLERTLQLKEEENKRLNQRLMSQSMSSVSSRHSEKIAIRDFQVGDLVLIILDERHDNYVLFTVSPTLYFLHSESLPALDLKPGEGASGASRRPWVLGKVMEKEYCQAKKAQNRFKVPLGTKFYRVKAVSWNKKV
Sequence of UniProt Q2NKX8 (Q2NKX8 whole entry): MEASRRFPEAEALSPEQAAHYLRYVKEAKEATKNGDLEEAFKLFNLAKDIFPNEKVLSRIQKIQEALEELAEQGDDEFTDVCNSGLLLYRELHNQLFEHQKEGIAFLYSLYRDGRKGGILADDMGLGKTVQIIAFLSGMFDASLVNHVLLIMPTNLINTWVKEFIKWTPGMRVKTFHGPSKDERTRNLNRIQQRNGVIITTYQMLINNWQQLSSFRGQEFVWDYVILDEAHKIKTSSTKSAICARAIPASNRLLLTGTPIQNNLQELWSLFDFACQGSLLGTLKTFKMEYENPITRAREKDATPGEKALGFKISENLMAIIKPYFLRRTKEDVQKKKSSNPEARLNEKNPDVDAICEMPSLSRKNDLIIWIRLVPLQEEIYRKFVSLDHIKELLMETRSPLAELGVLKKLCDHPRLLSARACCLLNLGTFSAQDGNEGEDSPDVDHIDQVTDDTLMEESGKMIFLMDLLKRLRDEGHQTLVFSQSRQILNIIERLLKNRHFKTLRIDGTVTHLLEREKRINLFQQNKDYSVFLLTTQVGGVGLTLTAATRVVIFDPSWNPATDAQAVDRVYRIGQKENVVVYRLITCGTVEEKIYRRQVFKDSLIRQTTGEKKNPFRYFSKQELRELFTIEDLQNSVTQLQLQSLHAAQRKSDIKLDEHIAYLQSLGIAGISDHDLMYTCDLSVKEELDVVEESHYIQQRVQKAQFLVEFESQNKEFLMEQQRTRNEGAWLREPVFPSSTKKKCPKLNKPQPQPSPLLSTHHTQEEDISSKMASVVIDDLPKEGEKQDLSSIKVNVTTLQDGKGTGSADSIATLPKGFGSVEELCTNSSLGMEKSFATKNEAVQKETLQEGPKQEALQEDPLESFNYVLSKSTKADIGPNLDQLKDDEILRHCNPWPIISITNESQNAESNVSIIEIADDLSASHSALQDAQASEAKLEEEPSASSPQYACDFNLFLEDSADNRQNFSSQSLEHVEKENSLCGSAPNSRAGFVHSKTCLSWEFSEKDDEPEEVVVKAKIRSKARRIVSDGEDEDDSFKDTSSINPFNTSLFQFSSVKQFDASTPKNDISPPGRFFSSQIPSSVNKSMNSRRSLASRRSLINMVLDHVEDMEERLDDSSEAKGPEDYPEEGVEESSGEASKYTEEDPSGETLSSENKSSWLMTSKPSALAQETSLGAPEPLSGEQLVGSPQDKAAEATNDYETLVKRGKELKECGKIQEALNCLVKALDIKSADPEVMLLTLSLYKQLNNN
Sequence of UniProt Q13158 (Q13158 whole entry): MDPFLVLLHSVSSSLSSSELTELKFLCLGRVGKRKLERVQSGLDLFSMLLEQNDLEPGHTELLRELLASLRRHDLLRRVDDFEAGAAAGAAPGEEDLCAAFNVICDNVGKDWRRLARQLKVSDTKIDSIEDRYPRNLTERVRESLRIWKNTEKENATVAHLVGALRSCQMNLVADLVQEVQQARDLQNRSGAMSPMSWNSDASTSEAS

Target	NP40-soluble protein abundance (concentration: 1mM)	NP40-soluble protein abundance (concentration: 2mM)	NP40-soluble protein abundance (concentration: 4mM)	NP40-soluble protein abundance (concentration: 6mM)	NP40-soluble protein abundance (concentration: 8mM)	NP40-soluble protein abundance (concentration: 10mM)
DDX60 (UniProt Q8IY21)	1.2 ± 0.078	1.27 ± 0.093	1.66 ± 0.11	1.73 ± 0.15	1.9 ± 0.16	1.95 ± 0.11
UniProt Q8NEJ9|Q8NEJ9-2	1.11 ± 0.12	1.13 ± 0.16	1.24 ± 0.064	1.29 ± 0.14	1.32 ± 0.058	1.34 ± 0.19
UniProt Q5T280	1.03 ± 0.085	1.08 ± 0.077	1.23 ± 0.12	1.47 ± 0.17	1.52 ± 0.21	1.83 ± 0.22
UniProt Q8TEB1|Q8TEB1-2	0.948 ± 0.093	0.977 ± 0.06	0.961 ± 0.079	0.956 ± 0.054	0.942 ± 0.066	0.918 ± 0.078
GSPT2 (UniProt Q8IYD1)	1.035 ± 0.0061	1.023 ± 0.0095	1 ± 0.016	1.01 ± 0.02	0.991 ± 0.042	0.987 ± 0.037
UniProt Q8IUD2|X6RLX0	0.979 ± 0.037	0.985 ± 0.025	0.997 ± 0.025	1.01 ± 0.014	0.988 ± 0.027	0.997 ± 0.025
UniProt Q86Y01	0.964 ± 0.033	1.05 ± 0.022	1.12 ± 0.065	1.05 ± 0.088	1.09 ± 0.012	1.15 ± 0.1
UniProt Q8TDY2|Q8TDY2-2	1.04 ± 0.056	1.02 ± 0.044	1.03 ± 0.038	1.04 ± 0.042	1.01 ± 0.041	1.04 ± 0.038
DDX51 (UniProt Q8N8A6)	1.25 ± 0.021	1.38 ± 0.085	1.65 ± 0.15	1.9 ± 0.22	2.05 ± 0.18	2.29 ± 0.27
URB2 (UniProt Q14146)	1.21 ± 0.1	1.36 ± 0.15	1.61 ± 0.058	1.68 ± 0.11	2.04 ± 0.16	2.19 ± 0.46
PRPF4B (UniProt Q13523)	1.29 ± 0.015	1.329 ± 0.011	1.46 ± 0.018	1.6 ± 0.061	1.68 ± 0.041	1.8 ± 0.022
UniProt Q86UT6|Q86UT6-2	1.03 ± 0.027	1.081 ± 0.0018	0.99 ± 0.06	1.01 ± 0.18	1.02 ± 0.14	1.03 ± 0.12
UniProt Q13111|K7EPA1	0.987 ± 0.059	0.988 ± 0.028	0.97 ± 0.035	1.03 ± 0.031	0.977 ± 0.036	1.01 ± 0.036
ZNF672 (UniProt Q499Z4)	0.994 ± 0.061	1.07 ± 0.0039	1 ± 0.089	0.93 ± 0.078	0.996 ± 0.047	0.995 ± 0.016
UniProt Q7L590|Q7L590-2|Q5T670	1.01 ± 0.11	1.07 ± 0.059	1.13 ± 0.044	1.01 ± 0.057	1.11 ± 0.12	1.14 ± 0.12
FADD (UniProt Q13158)	1.1 ± 0.14	1.05 ± 0.05	1.06 ± 0.11	1.05 ± 0.046	1.06 ± 0.13	0.969 ± 0.11
MDC1 (UniProt Q14676)	1.45 ± 0.11	1.57 ± 0.11	1.74 ± 0.13	1.89 ± 0.18	1.88 ± 0.13	1.99 ± 0.15
ERCC6L (UniProt Q2NKX8)	0.999 ± 0.024	0.986 ± 0.026	0.971 ± 0.024	0.999 ± 0.033	0.966 ± 0.0079	0.978 ± 0.017
